An excerpt weighted towards active compounds, which were near 5.3% of everything screened.
Tau fibril ThT: tau fibrillization inhibition (ThT binding). P10636. recombinant tau K18 P301L, heparin-induced fibrillization, ThT fluorescence. Potency, µM (titrated, usually from 57.4 µM), for inactives: top-dose activity, negative = inhibition, hits mostly inhibitors. 270,000 tested, 2.1% active; note: potency is the fitted concentration of half-maximal effect; nearly all actives have a fitted effect of over 55% in size
Target sequence (P10636 561-689 P618L limits assumed): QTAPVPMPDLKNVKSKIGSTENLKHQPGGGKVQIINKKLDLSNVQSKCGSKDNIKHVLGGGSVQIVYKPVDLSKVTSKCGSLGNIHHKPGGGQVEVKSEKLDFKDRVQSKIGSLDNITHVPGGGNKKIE
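Heparin-induced (20 uM) aggregation of recombinant human K18 P301L tau, 15 uM unlabeled with 0.24 uM labeled, pH 7 acetate buffer, 6 hr at 37 C with compound. Fibrils quantified by 30 uM ThT fluorescence after 1 hr ambient incubation.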
Coupling enz: counter-screen for Giardia aldolase inhibitors: coupling enzyme system | 290,000 tested, 0.67% active | AID 2472 | coupling enzyme system counterscreen, AmpLite Red fluorescence | activity change, negative = inhibition, % at 58.2 µM, hits read low; in the data active = activity change below about -30%
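Compounds tested against the coupling enzymes alone at 57.5 uM final; readout was AmpLite Red fluorescence (525/598 nm) after 20 min at RT.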
JMJD2E inh: blocks human JMJD2E demethylase activity; B2RXH2; JMJD2E catalytic domain, FDH-coupled NADH fluorescence (FDH is formaldehyde dehydrogenase); Potency, µM (titrated, usually from 57.1 µM), inactives show at the top dose activity change, negative = inhibition, actives largely listed as inhibitors; 230,000 tested, 1.6% active; active = well fitted inhibition curve with a large enough effect, not every such curve was filed as active; inconclusive = small, poorly fitted or top-dose-only effect, or another doubt; inactive = no such curve, though single readings can be large or run the other way;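 note: potency is the fitted concentration of half-maximal effect; 0% = wells with enzyme and -100% = buffer wells without enzyme; nearly all actives have a fitted effect of over 50% in size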
Target sequence (B2RXH2 1-337 limits assumed): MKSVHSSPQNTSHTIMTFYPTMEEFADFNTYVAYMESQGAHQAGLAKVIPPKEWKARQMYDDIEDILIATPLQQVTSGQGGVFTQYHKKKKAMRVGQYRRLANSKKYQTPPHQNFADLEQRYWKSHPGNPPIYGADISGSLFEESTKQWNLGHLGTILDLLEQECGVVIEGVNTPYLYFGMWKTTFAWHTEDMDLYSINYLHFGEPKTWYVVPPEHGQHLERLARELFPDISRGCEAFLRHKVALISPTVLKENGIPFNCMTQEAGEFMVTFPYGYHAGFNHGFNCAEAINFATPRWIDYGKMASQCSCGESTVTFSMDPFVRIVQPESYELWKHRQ
Tau fluor counter: counter-screen for tau fibril formation inhibitors | tau K18 P301L (four-repeat tau fragment) Alexa594 fluorescence, heparin fibrillization | Potency, µM (highest dose often 57.7 µM), for the others: top-dose activity change, negative = decrease | 280,000 tested, 0.93% active; note: potency is the fitted concentration of half-maximal effect; nearly all actives have a fitted effect of over 55% in size
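Human K18 P301L tau (15 uM unlabeled plus 0.24 uM Alexa 594-labeled, final) in 100 mM sodium acetate pH 7 was mixed with compound and 20 uM heparin and incubated 6 hr at 37 C.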
Tau fibril FP: blocks human tau fibril formation measured by polarization; P10636; K18 P301L tau heparin fibrillization, Alexa594 FP, 6 h; Potency, µM (series often up to 57.7 µM), inactives show at the top dose activity, negative = inhibition, most hits filed as inhibitors; 280,000 tested, 0.39% active; AID 1468; note: potency is the fitted concentration of half-maximal effect; nearly all actives have a fitted effect of over 55% in size
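K18 P301L tau (15 uM unlabeled/0.24 uM Alexa 594-labeled, final) + compound + heparin 20 uM final; 100 mM NaOAc pH 7; 6 hr 37 C; ThT 30 uM final added, 1 hr RT; FP ex 555/em 632 nm.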
Sfp inh: inhibitors of Bacillus subtilis Sfp phosphopantetheinyl transferase. Q9F4F7. Biochemical Sfp PPTase activity, qHTS. Potency, µM, without a hit: largest response in the series, negative = inhibition, actives largely listed as inhibitors. 310,000 tested, 3.5% active. AID 1490;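 note: the enzyme is Sfp with the accession as filed and its product quenches rhodamine fluorescence; potency is the fitted concentration of half-maximal effect; 0% = enzyme reaction without inhibitor and -100% = no enzyme wells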
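Buffer: 50 mM Hepes-Na pH 7.6, 10 mM MgCl2, 0.01% Nonidet P-40, 0.01% BSA. Enzyme 15 nM, pre-exposed to compound 15 min; substrates then added and fluorescence change tracked over 30 min.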
* marks the source's active call; other numbers are inactive results; i = inactive; u = inconclusive; x = not tested or not shown; [ ] = another dose, or the depositor's remark. Unless noted, calls come from the whole dose curve; as a rule, active = well fitted curve in the direction sought with a large enough effect; inconclusive = small, poorly fitted or top-dose-only effect, or another doubt; inactive = no such curve, though single readings can be large; an effect the other way counts as inactive or inconclusive. Unless noted, % is set by controls: 0 for no effect and ±100 for the full control effect.

SMILES | Tau fibril ThT | Coupling enz | JMJD2E inh | Tau fluor counter | Tau fibril FP | Sfp inh
Cc1cccc(NC(=O)Cn2c(O)c(N=NC(=O)c3ccccc3O)c3ccccc32)c1 | 15.8µM* | 3.4 | 4.1% | u | 0.0% | u
C[C@H]1Cc2c(-c3ccccc3)nc3c(c2CO1)CN(C(=O)Nc1cccc(C#N)c1)CC3 | -5.4%[11.5 µM] | -0.3 | 8.8%[11.4 µM] | -16.5%[11.6 µM] | -1.6%[11.6 µM] | 16.5%
CC(=O)N1c2ccccc2C(=O)C1N(C)c1ccc(C)cc1 (centres undefined) | x | -5.5 | x | x | x | -18.1%
O=C(O)C1NCCN(C(=O)c2ccc3c(ccc4ccccc43)c2)C1C(=O)O (centres undefined) | x | -0.3 | x | x | x | -9.7%
N#Cc1nc(Nc2ccccc2)nc(NC2CCCC2)n1 | x | 1.1 | x | x | x | x
O=C(CNc1ccc(Oc2ccccc2)cc1)N1CCOCC1 | 0.4% | 0.9 | u | 7.2% | 3.0% | 50.1µM*
Clc1ccc(/C(Cc2nc3ccccc3[nH]2)=N\Nc2ccccc2)cc1 | u | 1.6 | 22.4µM* | 12.6µM*[quencher] | -7.9% | -3.0%
Cc1ccc(C2=NC(c3ccc(F)cc3)=Nc3ccc(C)cc3N2)cc1 | 3.1% | x | x | -8.0% | -11.9% | x
O=C(Nc1ccc(Cl)cc1)Nc1cccc2nsnc12 | u | -6.2 | i | u | 14.1µM* | u
Cc1ccc(-c2[nH]c3ccccc3c2SCCNC(=O)c2cc3ccccc3oc2=O)cc1 | u | 1.0 | 6.3% | 8.91µM*[quencher] | -9.0% | 4.6%
COc1ccc2c(c1)Cc1sc(NC(C)=O)nc1-2 | 31.6µM* | -31.2* | -2.4% | u | u | 20µM*
O=C(O)/C(=C\c1ccc(Cl)c([N+](=O)[O-])c1)c1ccc(S(=O)(=O)N2CCCCC2)s1 | u | 4.5 | -5.3% | -9.3% | 6.9% | 44.7µM*
CC(C)(C)CN1CCNC(=O)C1CC(=O)N1CCN(c2ccccc2)CC1 (centres undefined) | -12.9% | -37.8* | u | -9.0% | 3.4% | -27.9%
CCc1nc2c(cnn2-c2ccc(Cl)cc2)c(=O)n1-c1ccc(OC)c(Cl)c1 | -7.9% | x | x | -13.7% | -14.5% | x
O=S(=O)(Nn1c(O)c(C=C2N=c3ccccc3=N2)sc1=S)c1ccccc1 | 11.2µM* | 3.1 | -1.1% | u | 0.2% | 8.4%
Cc1cc(C)n2c(Nc3ccc4c(c3)OCCO4)c(-c3ccc(C)o3)nc2n1 | u | -4.9 | -7.3% | -24.6% | 9.1% | 31.6µM*
CCN1C(=O)/C(=C\c2ccc(-c3cccc(C(=O)OC)c3)o2)SC1=Nc1ccc(C(=O)O)cc1 | x | 10.9 | x | x | x | -27.5%
COc1ccc(Cl)cc1NC(=S)NCCN1CCOCC1 | -2.4% | 0.5 | u | 1.3% | 3.2% | -7.9%
O=C(N/N=C\c1cc([N+](=O)[O-])ccc1N1CCOCC1)c1ccccn1 | -13.2% | 4.4 | -20.6% | -15.6% | -9.3% | 44.7µM*
O=c1c2c(-c3ccccc3)csc2ncn1/N=C/c1c2ccccc2cc2ccccc12 | -2.5% | -3.9 | 4.0% | -9.5% | -10.7% | 8.7%
Cc1cccc(NC(=O)CN2C(=O)CCn3nc(-c4cccn4C)cc32)c1C | 5.1% | x | x | 3.4% | 3.3% | x
C/C(C/C(C)=C1/SC(=S)NC1=O)=C1\SC(=S)NC1=O | 15.8µM* | 11.2 | 9.5% | -25.1% | -1.1% | 79.4µM*
COc1cc(/C=N/NC(=O)/C(=C\c2ccc3c(c2)OCO3)NC(=O)c2ccccc2)ccc1O | u | -2.2 | u | -18.0% | 14.9% | -16.4%
COc1ccc(S(=O)(=O)N2CCN(CC(=O)c3ccc(O)c(O)c3)CC2)cc1 | x | x | x | x | x | 44.7µM*
N#Cc1cc2c(nc1SCC(=O)Nc1nccs1)CCCCC2 | u | 0.0 | u | -7.6% | 0.0% | -3.1%
SMILES | Tau fibril ThT | Coupling enz | JMJD2E inh | Tau fluor counter | Tau fibril FP | Sfp inh
O=C(N/N=C/c1cc(Cl)ccc1O)c1ccccc1Br | -3.9% | 0.6 | 11.2µM* | u | -2.8% | 3.7%
CCOc1ccccc1/C=N/NC(=O)c1c(C)nc2ccc(Br)cn12 | x | -44.6* | x | x | x | 11.3%
Nc1ccc(N=Nc2ccccc2)c(N)n1 | 12.6µM* | -2.6 | u | u | u | 9.4%
CC1C/C(=N\NC(=O)c2ccc([N+](=O)[O-])cc2)CC(C)(C)C1 (centres undefined) | u | -3.6 | 56.6% | -8.3% | -0.3% | 79.4µM*
N#C/C(=C\c1ccc(N2CCCC2)c([N+](=O)[O-])c1)c1nc2ccccc2[nH]1 | 2µM* | -7.4 | 0.7% | u | -4.8% | -35.6%
O=C(Cc1ccccc1)Nc1nnc(-c2ccco2)s1 | -13.4% | 2.9 | -27.3% | -2.7% | 6.6% | 5.7%
Cc1ccc2[nH]c(=O)c(CN(Cc3cccs3)C(=S)NCc3ccco3)cc2c1 | -7.2% | 0.4 | 5.3% | -26.6% | -13.6% | 50.1µM*
Cc1[nH]c(=O)[nH]c(=O)c1/C=N/NC(=O)[C@H](C)N | 3.5% | 1.3 | u | 12.2% | 1.8% | 50.1µM*
O=C(Nc1sc(-c2ccccc2)cc1C(=O)O)c1ccccc1 | 12.6µM* | -2.7 | -10.8% | u | -8.5% | -11.4%
Cc1nn(-c2ccccc2)c2c1N(CC(=O)NCc1ccc(N(C)C)cc1)C(=O)CS2 | u | x | x | -26.5% | -1.3% | x
Cc1cccc(OCC(=O)N=Nc2c(O)[nH]c3ccc([N+](=O)[O-])cc23)c1 | 3.98µM* | -14.6 | -3.3% | u | -7.2% | -5.5%
CCOC(=O)c1cccc(NC(=O)/C=C/c2cccc([N+](=O)[O-])c2)c1 | -15.6% | 3.2 | 5.5% | -20.2% | -4.9% | 5.6%
COc1ccc(C2C(C#N)=C(N)OC(C(C)(C)C)=C2C#N)cc1OC (centres undefined) | u | -36.7* | u | -6.8% | -13.2% | 5.5%
COc1ccc(C(=O)Nc2ccc3nc(N4CCCCC4)cc(C)c3c2)c(OC)c1 | u | 1.7 | u | u | 7.4% | 3.9%
CC[C@H](C)[C@H](NC(=O)[C@H](CC(=O)O)NC(=O)[C@H](CC(C)C)NC(=O)[C@H](Cc1cnc[nH]1)NC(=O)[C@H](C)NC(=O)[C@H](Cc1ccccc1)NC(=O)[C@H](Cc1ccc(O)cc1)NC(=O)[C@@H](NC(=O)[C@H](C)NC(=O)[C@H](CCC(=O)O)NC(=O)[C@H](CCC(=O)O)NC(=O)[C@H](CC(=O)O)NC(=O)CCC(=O)O)C(C)C)C(=O)N[C@H](C(=O)N[C@@H](Cc1c[nH]c2ccccc12)C(=O)O)[C@@H](C)CC | x | 2.9 | x | x | x | -0.1%
Nc1c(S(=O)(=O)O)cc(Nc2ccc(Nc3nc(Cl)nc(Nc4ccc(S(=O)(=O)O)cc4)n3)c(S(=O)(=O)O)c2)c2c1C(=O)c1ccccc1C2=O | 3.98µM* | x | -1.6% | 2.82µM*[quencher] | 10µM* | x
O=C(c1cccc(F)c1)N1CCC2(CC1)CN(C(c1ccccc1)c1ccccc1)C2 | x | 1.1 | x | x | x | -17.8%
Cc1nc(Nc2ccc(Cl)c(Cl)c2)sc1C(=O)Nc1ccccc1 | u | 0.1 | u | 11.2µM*[quencher] | 4.9% | 5.2%
CCC(NC(C)C)C(O)c1ccc(O)c2[nH]c(=O)ccc12 (centres undefined) | -6.6% | -3.0 | u | -4.1% | 3.9% | -22.9%
O=C(O)c1ccc2[nH]c3c(c2c1)CCCC3 | x | 1.4 | x | x | x | 21.1%
COc1cccc(C(=O)/C=C/Nc2ccc(S(=O)(=O)Nc3onc(C)c3C)cc2)c1 | u | 11.9 | -9.6% | -12.9% | 4.0% | 9.3%
O=C(Cn1cnc2c(oc3ccccc32)c1=O)Nc1ccccc1C(F)(F)F | 2.7% | x | x | 1.8% | -3.5% | x
